# Results filed as inconclusive are left out. Activity calls are given as the source filed them. Calls follow the shape of the dose curve; as a rule, active = well fitted curve in the direction sought with a large enough effect; inconclusive = small, poorly fitted or top-dose-only effect, or another doubt; inactive = no such curve, though single readings can be large or run the other way.
# Test system: Zika virus NS2B-NS3 protease (linked)
# Assay: Optimization screen NINDS AMC qHTS for Zika virus inhibitors: Linked NS2B-NS3 protease assay
# Details: recombinant linked NS2B-NS3 protease, AMC fluorogenic substrate; series mostly up to 52.5 µM
# Description: Avindra Nath, Ph.D., National Institute of Neurological Disorders and Stroke (NINDS), Bethesda, MD
# Radhakrishnan Padmanabhan, Ph.D., Georgetown University (GU), Washington D.C.
# Zika Virus causes congenital defects, including microcephaly and is associated with Guillain-Barre syndrome, eningoencephalitis and myelitis in infected adult. […] Using a target-based approach, we hope to establish a screening paradigm to uncover novel, cell-active NS2B-NS3 protease (Zika Virus) specific inhibitors from NCATS' collection of small molecules using qHTS.
# Four assay panel was created to identify potential Zika Virus inhibitors. Namely, (1) GU unlinked NS2B-NS3 AMC tagged protease qHTS, (2) GU unlinked NS2B-NS3 Rhodamine tagged protease qHTS, (3) NINDS linked NS2B-NS3 AMC tagged protease qHTS, (4) NINDS linked NS2B-NS3 Rhodamine tagged protease qHTS. Active compounds were re-acquired and re-screened to confirm inhibition. Inhibitors were further screened against various confirmatory and counterscreens in dose response format.
# Early Translation Branch (ETB)
# National Center for Advancing Translational Sciences (NCATS), Rockville, MD
# National Institute of Health (NIH), Bethesda, Maryland
# For the linked assay, Nath lab (NINDS) provided the purified linked NS2B-NS3 protease which is consists of hydrophilic domain of NS2B linked to the NS3 protease domain by a flexible (-GGGGSGGGG-) linker. Control compound aprotinin is obtained from Thermo Scientific (#78432; Waltham, Massachusetts). NS2B-NS3 AMC substrate (Bz-Nle-Lys-Arg-Arg-AMC; Nle-KRR-AMC) purchased from Bachem (#I-1995; Torrance, CA). Ac-VKTGKR-AMC purchased from Genscript or Bachem, Ac-FAAGKR-AMC purchased from Genscript, Ac-GLVKRR-AMC purchased from Genscript, Ac-LKKR-AMC purchased from Genscript.
# NINDS AMC linked NS2B-NS3 protease qHTS protocol:
# Briefly, 3 microL of Zika virus linked NS2B-NS3 protease (1 nM for linked final concentration), in assay buffer (10 mM Tris-HCl pH 8.0 with 0.01% Tween 20) was dispensed into a 1,536-well solid-bottom black plate (Greiner Bio One, Monroe, NC). Twenty-three nL of compounds (final concentration range 7.28 nM to 114 microM) or control Aprotinin (final concentration range 3.47 nM to 114 microM) were transferred via Wako Pin-tool (Wako Automation, Richmond, VA). Samples were incubated (room temperature, protected from light) for 15 minutes followed by a 1 microL AMC substrate addition of (final concentration of 10 microM; Km = 18.3 µM). Plates were then read immediately on a ViewLux High-throughput CCD imager (PerkinElmer, Waltham, MA) equipped with standard UV fluorescence optics (340(30) nm excitation, 450(20) nm emission) then incubated (room temperature, protected from light) for 15 minutes (~20% conversion). The change in fluorescence intensity over the 15-minute reaction period was normalized against no-inhibitor and no-enzyme controls and the resulting percent inhibition data were fitted to a 4-parameter Hill equation. Aprotinin was used as the intraplate control.
row,Structure (SMILES),outcome
1,C[C@@H]1[C@@H]2Cc3ccc(O)cc3[C@@]1(C)CCN2CC1CC1,inactive
2,CN1CC[C@@]23CCCC[C@@H]2[C@@H]1Cc1ccc(O)cc13,inactive
3,CC1O[C@@H](O[C@@H]2C(O)C[C@H](O[C@@H]3C(O)C[C@@H](OC4CC[C@@]5(C)C6CC[C@]7(C)C(C8=CC(=O)OC8)CC[C@@]7(O)C6CC[C@@H]5C4)OC3C)OC2C)CC(O)[C@H]1O (stereo partly specified),inactive
4,CC(C)=CCN1CC[C@@]2(C)c3cc(O)ccc3C[C@@H]1[C@@H]2C,inactive
5,COC1C(O)C(C)O[C@@H](OC2CC[C@@]3(C)C4CC[C@]5(C)C(C6=CC(=O)OC6)CC[C@@]5(O)C4CC[C@@H]3C2)C1O (stereo partly specified),inactive
6,C[C@H]1[C@H]2Cc3ccc(O)cc3[C@]1(C)CCN2CCc1ccccc1,inactive
7,C[C@@H]1O[C@@H](O[C@H]2C[C@@H](O)[C@]3(CO)C4C(CC[C@]3(O)C2)[C@@]2(O)CC[C@H](C3=CC(=O)OC3)[C@@]2(C)C[C@H]4O)[C@H](O)[C@H](O)[C@H]1O (stereo partly specified),inactive
8,CC1OC(O[C@H]2C[C@@H](O)[C@]3(CO)[C@H]4[C@H](O)C[C@]5(C)[C@@H](C6=CC(=O)OC6)CC[C@]5(O)[C@@H]4CC[C@]3(O)C2)C(O)C(O)C1O (stereo partly specified),inactive
9,C[C@H]1O[C@@H](O[C@H]2[C@@H](O)C[C@H](O[C@H]3[C@@H](O)C[C@H](O[C@H]4CC[C@@]5(C)[C@H](CC[C@@H]6[C@@H]5CC[C@]5(C)[C@@H](C7=CC(=O)OC7)CC[C@]65O)C4)O[C@@H]3C)O[C@@H]2C)C[C@H](O)[C@@H]1O,inactive
10,C=CCN1CCC2(C)c3cc(O)ccc3CC1C2C (stereo unspecified),inactive
11,C=CCN1CCC2(C)c3cc(O)ccc3C[C@H]1[C@H]2C,inactive
12,CC(C)OC(=O)Nc1ccccc1,inactive
13,CO[C@H]1[C@@H](O)CC(OC2[C@@H](O)CC(OC3[C@@H](O)C[C@H](OC4CC[C@@]5(C)C(CCC6C5CC(O)[C@]5(C)[C@H](C7=CC(=O)OC7)CCC65O)C4)O[C@@H]3C)O[C@@H]2C)O[C@@H]1C (stereo partly specified),inactive
14,CN1CC[C@@]23CCCCC2C1Cc1ccc(O)cc13 (stereo partly specified),inactive
15,C=CCN1CC[C@]23CCCCC2[C@H]1Cc1ccc(O)cc13 (stereo partly specified),inactive
16,C[C@@H]1O[C@@H](O[C@H]2C[C@@H](O)[C@]3(CO)[C@H]4[C@H](O)C[C@]5(C)[C@@H](C6=CC(=O)OC6)CC[C@]5(O)[C@@H]4CC[C@]3(O)C2)[C@H](O)[C@H](O)[C@H]1O,inactive
17,CC[C@H](C)[C@H]1O[C@]2(C=C[C@@H]1C)C[C@@H]1C[C@@H](C/C=C(\C)[C@@H](O[C@H]3C[C@H](OC)[C@@H](O[C@H]4C[C@H](OC)[C@@H](O)[C@H](C)O4)[C@H](C)O3)[C@@H](C)/C=C/C=C3\CO[C@@H]4[C@H](O)C(C)=C[C@@H](C(=O)O1)[C@]34O)O2,inactive
18,C[C@H]1O[C@@H](O[C@H]2[C@@H](O)C[C@@H](O[C@H]3[C@@H](O)C[C@H](O[C@H]4CC[C@@]5(C)[C@H](CC[C@@H]6[C@@H]5CC[C@]5(C)[C@@H](C7=CC(=O)OC7)CC[C@]65O)C4)O[C@@H]3C)O[C@@H]2C)C[C@H](O)[C@@H]1O,inactive
19,C[C@H]1O[C@@H](O[C@H]2[C@@H](O)C[C@H](O[C@H]3[C@@H](O)C[C@H](O[C@H]4CC[C@]5(C)C6CC[C@]7(C)[C@@H](C8=CC(=O)OC8)CC[C@]7(O)C6CC[C@@H]5C4)O[C@@H]3C)O[C@@H]2C)C[C@H](O)[C@@H]1O (stereo partly specified),inactive
20,Cc1ccc2c(c1)[C@]13CCCC[C@@H]1[C@H](C2)N(C)CC3,inactive
21,C[C@@H]1[C@@H]2Cc3ccc(O)cc3[C@@]1(C)CCN2CCc1ccccc1,inactive
